Reference: PubChem BioAssay (NCATS)
Values joined by “and” are separate entries in the source; they are usually repeats but may differ in a detail not shown here. Equal values may be shown once. Inconclusive results are not listed. Active and inactive are the calls of the source. Unless noted, the call rests on the fitted dose curve; in most records, active means well fitted curve in the direction sought with a large enough effect; inconclusive means small, poorly fitted or top-dose-only effect, or another doubt; inactive means no such curve, though single readings can be large; an effect the other way counts as inactive or inconclusive.

Key:
[1] = biological target: Cellular tumor antigen p53 (Homo sapiens) (UniProt P04637); test: Primary qHTS for small molecule compounds that upregulate eGFP-tagged delta133p53alpha (in N-terminal) cells. (AID 2060322); details: NCI-H358 eGFP-delta133p53alpha fluorescence, 24 h; activation: hits give high values; further: nearly all actives have a fitted effect of over 75% in size; further: potency means the concentration at half of the fitted maximal effect;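 on activation: cells pre-induced with doxycycline then dosed without doxycycline; 0% = DMSO vehicle and 100% = reference activator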
Cellular tumor antigen p53 (Homo sapiens), sequence (P04637 whole entry, looked up): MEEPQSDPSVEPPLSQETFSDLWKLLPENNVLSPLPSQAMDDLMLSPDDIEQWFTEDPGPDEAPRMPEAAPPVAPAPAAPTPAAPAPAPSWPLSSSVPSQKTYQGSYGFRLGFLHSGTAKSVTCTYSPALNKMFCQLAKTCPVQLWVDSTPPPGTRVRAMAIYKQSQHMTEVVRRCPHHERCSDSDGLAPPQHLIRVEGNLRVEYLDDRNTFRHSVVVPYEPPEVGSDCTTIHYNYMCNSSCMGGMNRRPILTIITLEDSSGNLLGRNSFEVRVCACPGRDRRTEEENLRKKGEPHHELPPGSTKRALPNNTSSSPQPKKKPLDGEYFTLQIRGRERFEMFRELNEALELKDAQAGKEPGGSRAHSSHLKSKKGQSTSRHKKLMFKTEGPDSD
Summary of the method: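 NCI-H358 cells pre-induced 24 h with 10 ng/ml doxycycline for eGFP-delta133p53alpha, plated dox-free and exposed 24 h at 37C to titrated compounds. Fixed, Hoechst-stained; gated GFP peak intensity by laser scanning cytometry, normalized to DMSO (0%) and 57.5 uM 5-azacytidine (100%).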

[2] = biological target: Cellular tumor antigen p53 (Homo sapiens) (UniProt P04637); test: Primary qHTS for small molecule compounds that upregulate eGFP-tagged delta133p53alpha (in C-terminal) cells. (AID 2060324); details: NCI-H358 delta133p53alpha-eGFP (C-terminal tag), GFP fluorescence imaging, 24 h; series mostly up to 57.5 µM; further: potency means the concentration at half of the fitted maximal effect
Summary of the method: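 Read-out: gated-cell GFP peak intensity (laser scanning cytometer), plate-normalized with DMSO as 0% activity, after 24 h compound exposure at 37C. Cells were C-terminal eGFP-tagged delta133p53alpha NCI-H358, doxycycline-induced (100 ng/ml, 24 h) before plating.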

[3] = biological target: Aldehyde dehydrogenase, mitochondrial (Homo sapiens) (UniProt P05091); test: qHTS for Inhibitors of the Aldehyde Dehydrogenase Family (ALDH2) Validation screens (AID 2061302; active means well fitted inhibition curve with a large enough effect; title and protocol of this record describe different tests;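 further: plate controls were DMSO vehicle for no effect and maximal DPI positive control response for full effect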); details: ALDH inhibition qHTS; series mostly up to 42.6 µM
[4] = biological target: Retinaldehyde dehydrogenase 3 (Homo sapiens) (UniProt P47895); test: qHTS for Inhibitors of the Aldehyde Dehydrogenase Family (ALDH1A3) Validation screen (AID 2061312); details: ALDH1A3 enzyme inhibition qHTS validation, fluorescence; series mostly up to 42.4 µM; further: on the % scale 0 is the no-effect control and ±100 the full control effect; nearly all actives have a fitted effect of over 45% in size
[5] = BET inhibitor-based combinations targeting novel dependencies in MECOM-rearranged (r) AML: SET-2 cell line (AID 2202231); details: SET-2 AML cells viability, CellTiter-Glo luminescence, 48 h; viability: hits give low values, concentration not given here;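 further: plate controls were DMSO treated cells for no effect and wells without cells for full effect; nearly all actives have a fitted effect of over 35% in size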
Summary of the method: (§1)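 Luminescent ATP readout (CellTiter-Glo) after 48 hr drug exposure gives viability. Curves span 11 concentrations and are normalized to DMSO and empty wells. Activity is reported as area under the curve and its Z-transform within each cell line.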

[6] = BET inhibitor-based combinations targeting novel dependencies in MECOM-rearranged (r) AML: OCI-AML3 cell line (AID 2202232); details: CellTiter-Glo luminescence, 48 h; Potency: OCI-AML3 viability; series mostly up to 46 µM;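 further: plate controls were DMSO vehicle wells for no effect and wells without cells for full effect; nearly all actives have a fitted effect of over 35% in size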
Summary of the method: as §1

[7] = BET inhibitor-based combinations targeting novel dependencies in MECOM-rearranged (r) AML: UCSD-AML1 cell line (AID 2202235); details: UCSD-AML1 AML cells viability, CellTiter-Glo, 48 h; series mostly up to 46 µM;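 further: plate controls were DMSO vehicle wells for no effect and blank wells for full effect; nearly all actives have a fitted effect of over 40% in size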
Summary of the method: (§2)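 Luminescent ATP readout (CellTiter-Glo, 15 min at room temperature) after 48 hr drug exposure gave viability. Dose-response curves, normalized to DMSO and empty-well controls, were summarized as area under the curve and its mean-centred Z-score.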

[8] = qHTS for Inhibitors of the Aldehyde Dehydrogenase Family (ALDH1A2, ALDH1A3, ALDH2, ALDH3A1) (AID 2061307); details: ALDH inhibition qHTS; series mostly up to 50.3 µM; further: on the % scale 0 is the no-effect control and ±100 the full control effect; nearly all actives have a fitted effect of over 50% in size
[9] = biological target: Retinaldehyde dehydrogenase 3 (Homo sapiens) (UniProt P47895); test: qHTS for Inhibitors of the Aldehyde Dehydrogenase Family (ALDH1A3) Confirmatory screens (AID 2061311); details: ALDH inhibition qHTS; series mostly up to 46 µM; further: nearly all actives have a fitted effect of over 60% in size; further: potency means the concentration at half of the fitted maximal effect
[10] = BET inhibitor-based combinations targeting novel dependencies in MECOM-rearranged (r) AML: MV-4-11 cell line (AID 2202233); details: MV-4-11 AML viability, CellTiter-Glo luminescence, 48 h; series mostly up to 46 µM; further: nearly all actives have a fitted effect of over 45% in size; further: potency means the concentration at half of the fitted maximal effect
Summary of the method: as §2

[11] = BET inhibitor-based combinations targeting novel dependencies in MECOM-rearranged (r) AML: HNT-34 cell line (AID 2202234); details: HNT-34 AML viability, CellTiter-Glo luminescence, 48 h; series mostly up to 46 µM; further: nearly all actives have a fitted effect of over 35% in size; further: potency means the concentration at half of the fitted maximal effect
Summary of the method: as §2

[12] = BET inhibitor-based combinations targeting novel dependencies in MECOM-rearranged (r) AML: AML-191 cell line (AID 2202236; further: nearly all actives have a fitted effect of over 35% in size; further: potency means the concentration at half of the fitted maximal effect); details: AML-191 viability, CellTiter-Glo luminescence, 48 h; series mostly up to 46 µM
Summary of the method: as §1

[13] = BET inhibitor-based combinations targeting novel dependencies in MECOM-rearranged (r) AML: AML-194 cell line (AID 2202237;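 further: plate controls were vehicle wells for no effect and wells without cells for full effect; nearly all actives have a fitted effect of over 40% in size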); details: AML-194 (MECOM-r AML) viability, CellTiter-Glo, 48 h; series mostly up to 46 µM
Summary of the method: as §1

[14] = biological target: Aldehyde dehydrogenase, mitochondrial (Homo sapiens) (UniProt P05091); test: qHTS for Inhibitors of the Aldehyde Dehydrogenase Family (ALDH2) Confirmatory screens (AID 2061303; active means well fitted inhibition curve with a large enough effect; title and protocol of this record describe different tests; further: on the % scale 0 is the no-effect control and ±100 the full control effect; nearly all actives have a fitted effect of over 45% in size); details: ALDH inhibition qHTS; series mostly up to 45.4 µM
[15] = biological target: Aldehyde dehydrogenase 1A1 (Homo sapiens) (UniProt P00352); test: qHTS for Inhibitors of the Aldehyde Dehydrogenase Family (ALDH1A1) Confirmatory screens (AID 2061316); details: ALDH inhibition qHTS; series mostly up to 47.3 µM; further: nearly all actives have a fitted effect of over 65% in size
[16] = biological target: Retinal dehydrogenase 2 (Homo sapiens) (UniProt O94788); test: qHTS for Inhibitors of the Aldehyde Dehydrogenase Family (ALDH1A2) Confirmation screens (AID 2061314); details: ALDH1A2 enzyme inhibition qHTS confirmation; series mostly up to 45.9 µM; further: potency means the concentration at half of the fitted maximal effect; nearly all actives have a fitted effect of over 65% in size

CCCN1CC[C@@H]2c3cc(O)ccc3CC[C@@H]21
inactive: activation [1] -3.44% | Potency [2] | Potency [3] | Potency [4]

CC(C)c1cccc(C(C)C)c1O
inactive: activation [1] 0.683% and -5.08% and -18.8% | Potency [2] | Potency [3] | Potency [4] | viability [5] 105% | Potency [6] | Potency [7]

CC(C)(O)[C@@H]1C2OC(=O)[C@@H]1[C@]1(O)C[C@H]3O[C@]34C(=O)O[C@H]2[C@]14C (tested in a mixture with another compound)
inactive: activation [1] 10.1% | Potency [2] | Potency [3] | Potency [4]

CCCN(CCC)[C@@H]1CCc2cccc(O)c2C1
inactive: activation [1] 20% | Potency [2] | Potency [3] | Potency [4]

N[C@@]1(C(=O)O)CC[C@@H](C(=O)O)C1
inactive: activation [1] 21.8% | Potency [2] | Potency [3] | Potency [4]

O=[N+]([O-])c1cc(O)c(O)c([N+](=O)[O-])c1
active: Potency [9] 10.1 µM
inactive: activation [1] -0.323% | Potency [2] | Potency [8]

Cc1sc2ccccc2c1CC1=NCCN1
inactive: activation [1] -35.5% | Potency [2] | Potency [3] | Potency [4]

C[N+](C)(C)CC#CCN1CCCC1=O
inactive: activation [1] -31.7% | Potency [2] | Potency [4]

CC[C@@H](C(N)=O)N1CCCC1=O
inactive: activation [1] 0.54% | Potency [2] | Potency [3] | Potency [4] | Potency [10] | Potency [11] | Potency [12] | Potency [13]

NCC1(CC(=O)O)CCCCC1
inactive: activation [1] -0.945% and -3.35% and 5.99% | Potency [2] | Potency [3] | Potency [4] | Potency [7]

C#CCOC(=O)C1=CCCN(C)C1
inactive: activation [1] -28.1% | Potency [2] | Potency [3] | Potency [4]

O=C(O)c1nn(Cc2ccc(Cl)cc2Cl)c2ccccc12
inactive: activation [1] 21.3% and 19.8% and -21.2% | Potency [2] | Potency [3] | Potency [4] | viability [5] 107% | Potency [10] | Potency [7] | Potency [12]

C[C@@H](N)Cc1cnc[nH]1
inactive: activation [1] 5.3% | Potency [2] | Potency [3] | Potency [4]

NCCc1ccc(O)cc1
inactive: activation [1] 0.565% and 11.2% | Potency [2] | Potency [3] | Potency [4]

NC(=O)CN1CC(O)CC1=O (configuration not stated)
inactive: activation [1] -34.2% | Potency [2] | Potency [3] | Potency [4]

COc1ccc(C(=O)N2CCCC2=O)cc1
inactive: activation [1] 27.7% and -18.6% and -9.06% | Potency [2] | Potency [3] | Potency [4] | viability [5] 119% | Potency [10] | Potency [11] | Potency [12] | Potency [13]

COC(=O)[C@@H](N)CCCN=C(N)N[N+](=O)[O-]
inactive: activation [1] -9.21% and -14.8% | Potency [2] | Potency [3] | Potency [4] | viability [5] 109% | Potency [6] | Potency [11] | Potency [12] | Potency [13]

Cc1ncc(CNC(=O)N(CCCl)N=O)c(N)n1
inactive: activation [1] 6.21% and -40.8% | Potency [2] | Potency [14] | Potency [8] | Potency [9] | Potency [15]

CN(N=O)c1ccc(O)c(O)c1
active: Potency [9] 12.7 µM
inactive: activation [1] -30.1% | Potency [2]

CC[C@@]1(O)C(=O)OCc2c1cc1n(c2=O)Cc2cc3ccccc3nc2-1
inactive: Potency [3]
active: Potency [1] 1.09 µM | Potency [2] 3.79 µM | Potency [10] 0.0074 µM | Potency [11] 0.0053 µM | Potency [12] 0.0209 µM

CCCN(CCC)[C@@H]1CCc2ccc(O)cc2C1
inactive: activation [1] -24.8% | Potency [2] | Potency [3] | Potency [4]

C[C@H](N)Cc1cccc(C(F)(F)F)c1
inactive: activation [1] -17% | Potency [2] | Potency [3] | Potency [4]

CN1C2CCC1CC(OC(=O)c1cc(Cl)cc(Cl)c1)C2 (configuration not stated)
inactive: activation [1] -57.3% | Potency [2] | Potency [3] | Potency [4]

CCCN(CCC)C1CCc2cccc(O)c2C1 (configuration not stated)
inactive: activation [1] 29.8% | Potency [2] | Potency [3] | Potency [4]

CN1CC[C@@]2(C)c3cc(O)ccc3N(C)C12 (some centres not stated)
inactive: activation [1] -31.1% | Potency [2]
active: Potency [9] 10.1 µM | Potency [16] 4.49 µM

Clc1cnc(Oc2ccc(Oc3ncc(Cl)cc3Cl)cc2)c(Cl)c1
inactive: activation [1] -22.6% | Potency [2] | Potency [3] | Potency [4]

NC(=O)CN1CCCC1=O
inactive: activation [1] -3.35% and 1.41% | Potency [2] | Potency [3] | Potency [4]
